Data on 40 compounds can be found in PubChem BioAssay (NCI).

This is part of a sample that, as a whole, favours compounds with a hit. Of some 83,000 tested, about 20% had one in any assay.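 Growth was measured after 48 h exposure to one concentration of compound in 96-well plates. Values under 10 count as active.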 Unmarked numbers belong to inactive results. Activity calls are given as the source filed them.

The test system of this experiment is KM12 colon. Briefly: NCI-60 one-dose screen, 48 h (100 = growth as untreated, 0 = no growth, -100 = all killed). The settings on record: 10 µM. Here is the method: Growth inhibition of the KM12 human tumor cell line is measured as a screen for anti-cancer activity. Cells are grown in 96 well plates and exposed to the test compound for 48 hours. Compounds are tested at a single concentration, which is 10^-5 M for most compounds. The reported endpoint is percent growth (GI% or GIPRCNT), where numbers from 0 - 100% represent growth inhibition, and numbers from -100% - 0 represent cell death. For example, a value of 40 represents 60% growth inhibition. A value of 0 means no net growth occurred over the course of the experiment. A value of -40 indicates 40% of cells at the beginning of the experiment died by the end of the experiment. A value of -100 means all cells are dead at the end of the experiment.
NCI-60 Human Tumor Cell Lines Screen was performed using the standard one-dose NCI protocol, which is described in more detail at https://dtp.cancer.gov/discovery_development/nci-60/default.htm.
Compounds with GIPRCNT values below 10 were considered active. Activity score was based on GIPRCNT using the following formula: […]
Score is 0 for GIPRCNT values of 100 or above, 50 for GIPRCNT values of 0, and 100 for GIPRCNT values of -100.
For `O=C1NC(=S)S/C1=C\c1cn(-c2ccccc2)nc1-c1ccc([N+](=O)[O-])cc1`, the growth was 24.4%.

With `Fc1ccc(/C=C/c2nc3ccccc3n3c(-c4ccc(Cl)cc4)nnc23)cc1`, the growth is 80.2%.

On to `COc1ccc(C2c3sc4ccc(C)cc4c3Oc3nc(N)nc(N)c32)cc1` (stereo not given), for which the growth is 70.9%.

Take `COc1ccc(-n2c(SCC(=O)NNS(=O)(=O)c3ccccc3)nc3ccc(Cl)cc3c2=O)cc1`: the growth was 102%.

With `CC1(C)CC(=O)C2=C(C1)N(Cc1ccc(C(=O)O)cc1)C1=C(C(=O)CC(C)(C)C1)C2c1ccc(Cl)cc1`, the growth was 108%.

In the case of `Cn1cc(-c2nnc(N)nc2-c2c[nH]c3ccc(F)cc23)c2cc(Br)cnc21`, the growth is 61.5%.

`CCOC(=O)c1ccc(NC(=O)CSC(CC(=O)c2sc(Nc3ccccn3)nc2C)c2ccccc2F)cc1` (stereo not given): the growth was -50.8% (active).

As to `O=C(c1ccccc1)c1ccc2nc(-c3ccccc3Br)[nH]c2c1`, the growth was -44.2% (active).

For the compound `Fc1ccc(-c2csc(Nc3cccc(Nc4nc(-c5ccc(F)cc5)cs4)c3)n2)cc1`, the growth was 37.6%.

As to `O=C1NC2C=CC=CC2/C1=C1/SC(=S)N(C2CC(=O)N(c3ccc(Br)cc3)C2=O)C1=O` (stereo not given), the growth was 81.4%.

For `C#C[C@]1(O)CC[C@H]2[C@@H]3CC=C4c5sc(Nc6ccc(N(C)C)cc6)nc5CC[C@]4(C)[C@H]3CC[C@@]21C`, the growth was 2.83% (active).

Turning to `COc1cccc(O)c1/C=C1\SCc2cc3c(OC)cccc3[o+]c21`, the growth was 110%.

Take `COc1cc2oc(-c3cccc(C(=O)Nc4ccc(Cl)cc4)c3)cc(=O)c2c(OCCN)c1OC`: the growth is -83.2% (active).

As for `O=C(c1ccc(F)cc1)C(c1c[nH]c2ccccc12)c1c[nH]c2ccccc12`, the growth was 70.3%.

With `COc1ccc(Cc2nn(CC(=O)N/N=C/c3ccc(Br)cc3)c(=O)c3c(C)noc23)cc1`, the growth is 60.7%.

For the compound `O=C(c1ccc(Cl)cc1)C(c1c[nH]c2ccccc12)c1c[nH]c2ccccc12`, the growth was -5.68% (active).

For the compound `O=C(CN1CCN(c2ncnc3c2cnn3-c2ccccc2)CC1)Nc1ccc(Cl)cc1`, the growth was 53.1%.

For the compound `Cc1ccc2c(c1)C(=O)/C(=C/c1c[nH]c3ccccc13)S2`, the growth is 35.1%.

`COc1ccc(C(=O)COc2ccc(NC(=O)Nc3ccc(Cl)c(C(F)(F)F)c3)cc2)cc1`: the growth is 13.6%.

As to `COc1ccc(Cc2nn(CC(=O)N/N=C/c3ccc([N+](=O)[O-])cc3)c(=O)c3c(C)noc23)cc1`, the growth was 79.7%.

Consider `O=C(CN1CCN(c2ncnc3c2cnn3-c2ccccc2)CC1)Nc1ccc(Br)cc1`, for which the growth is 57.5%.

With `Cn1cc(-c2cc(N)n3nc(-c4cn(C)c5ccccc45)cc3n2)c2cc(F)ccc21`, the growth was -69.1% (active).

Regarding `O=C(CSc1nc2ccccc2c(=O)n1-c1ccc(Cl)cc1)Nc1ccc(-c2nc3ccc([N+](=O)[O-])cc3[nH]2)cc1`, the growth was 43%.

In the case of `C#CCOc1cc(N(CC)CC)ccc1C(C(=O)NC(C)(C)C)N(C(=O)C1CCc2cc(F)ccc2O1)c1ccc(F)cc1F` (stereo not given), the growth is 25%.

In the case of `COc1ccc(OC)c(-n2cc(C#N)c(N)c2C(=O)c2ccc(Cl)cc2Cl)c1`, the growth is 27.4%.

In the case of `O=C(Nc1ccc(OCC(=O)c2ccc(Cl)cc2)cc1)Nc1ccc(Cl)c(C(F)(F)F)c1`, the growth is 14.9%.

Consider `Cn1cc(-c2nnc(N)nc2-c2c[nH]c3ccccc23)c2cc(Br)cnc21`, for which the growth is 51.1%.

On to `COc1ccc(NCc2cn(-c3ccc(C(=O)O)cc3)nc2-c2ccc(F)cc2)cc1C(F)(F)F`, for which the growth is 24.1%.

Consider `O=C(Nc1ccc(OCc2ccc(F)cc2)cc1)Nc1ccc(Cl)c(C(F)(F)F)c1`, for which the growth was 11.1%.

As for `Cc1cc(N=C2NC(=O)S/C2=C\c2ccc(F)cc2)n[nH]1`, the growth was 28.2%.

Take `COc1cc2oc(-c3cccc(C(=O)Nc4ccc(Cl)cc4)c3)cc(=O)c2c(OCCNC(=O)[C@@H](N)CO)c1OC`: the growth is 35.2%.

Turning to `O=C(Nc1ccc(OCc2ccc(Cl)cc2)cc1)Nc1ccc(Cl)c(C(F)(F)F)c1`, the growth was 10.2%.

For the compound `CC1[C@H]2[C@H](C[C@H]3[C@@H]4CC=C5c6sc(Nc7cccc(Cl)n7)nc6CC[C@]5(C)[C@H]4CC[C@@]32C)O[C@]12CC[C@@H](C)CO2` (stereo not given in full), the growth was 84.9%.

In the case of `Cc1cc(N=C2NC(=O)/C(=C/c3cc(C(C)(C)C)c(O)c(C(C)(C)C)c3)S2)n[nH]1`, the growth was 17.1%.

Take `Cn1cc(/C=C(/SS/C(=C/c2cn(C)c3cccc(C(=O)O)c23)C(=O)O)C(=O)O)c2c(C(=O)O)cccc21`: the growth was 103%.

Regarding `COc1cc(-c2nc3ccc(C)cc3[nH]2)ccc1OCc1nnc(-c2ccccc2Br)o1`, the growth was 65.9%.

With `Cn1cc(-c2cc3nc(-c4c[nH]c5ccccc45)cc(N)n3n2)c2cc(Cl)ccc21`, the growth is -82.2% (active).

As to `CCOc1ccc(/C=N/NC(=O)Cn2nc(Cc3ccc(OC)cc3)c3onc(C)c3c2=O)cc1`, the growth is 47.9%.

For `Cc1ccc(-c2nc(C#N)c(S(=O)(=O)N3CCN(S(C)(=O)=O)CC3)o2)cc1`, the growth is 92.5%.

As to `COc1ccc(Cn2cc(C#N)c(N)c2C(C)=O)c(OC)c1`, the growth was 106%.
